Assay results reported in PubChem BioAssay (NCATS).
“And” between values parts separate entries of the source, which are not always exact repeats. Identical values can stand only once. Inconclusive results are not listed. Unmarked numbers belong to inactive results. The source made the active and inactive calls. Calls come from the whole dose curve; as a rule, active = well fitted inhibition curve with a large enough effect; inconclusive = small, poorly fitted or top-dose-only effect; inactive = no such curve, though single readings can be large or run the other way.

target: Cytochrome P450 2C9 (Homo sapiens) (UniProt P11712); experiment: qHTS Assay for Inhibitors and Substrates of Cytochrome P450 2C9 (AID 883); details: recombinant CYP2C9, luciferin-H luminescence, 60 min; series mostly up to 11.4 µM; note: nearly all actives have a fitted effect of over 60% in size
Method in brief: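 Human CYP2C9 (10nM) with Luciferin-H at 100uM (its KM) in 25mM KPO4; compound preincubated 10 min at 37C, then NADPH regeneration for 60 min at 37C. Luciferin read by luminescence after detection reagent; normalized to 57uM sulphaphenazole as full inhibition.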
% is set by controls: 0 for no effect and ±100 for the full control effect.

Cytochrome P450 2C9 (Homo sapiens), sequence (P11712 whole entry, looked up): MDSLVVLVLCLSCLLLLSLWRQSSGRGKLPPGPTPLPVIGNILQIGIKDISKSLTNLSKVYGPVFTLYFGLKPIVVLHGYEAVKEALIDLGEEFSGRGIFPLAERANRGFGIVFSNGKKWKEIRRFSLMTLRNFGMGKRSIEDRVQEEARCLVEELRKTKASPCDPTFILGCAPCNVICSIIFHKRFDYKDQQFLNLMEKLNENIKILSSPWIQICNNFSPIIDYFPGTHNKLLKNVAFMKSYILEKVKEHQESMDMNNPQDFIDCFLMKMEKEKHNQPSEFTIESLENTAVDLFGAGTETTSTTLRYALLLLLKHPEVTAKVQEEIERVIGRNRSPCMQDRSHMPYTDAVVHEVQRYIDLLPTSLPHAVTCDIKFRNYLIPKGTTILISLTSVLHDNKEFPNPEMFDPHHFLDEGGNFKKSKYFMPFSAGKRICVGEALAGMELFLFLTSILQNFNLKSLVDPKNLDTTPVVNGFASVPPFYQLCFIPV

Structure (SMILES)	Potency
CCN1C(C)=C(C(=O)OC)C(c2ccccc2)N2C(=O)[C@](O)(C(=O)OC)C(c3ccccc3)C(C(=O)c3ccccc3)=C12 (some centres not stated)	inactive
COC(=O)NC(CC(C)=O)c1ccc2c(c1)OCO2 (configuration not stated)	inactive
COC(=O)C1=C(C)N(Cc2ccccc2)C2=C3C(=O)CCCC3[C@@](O)(C(=O)OC)C(=O)N2C1c1ccccc1 (some centres not stated)	inactive

target: Cytochrome P450 3A4 (Homo sapiens) (UniProt P08684); experiment: qHTS Assay for Inhibitors and Substrates of Cytochrome P450 3A4 (AID 884); details: recombinant CYP3A4, Luciferin-PPXE luminescence; series mostly up to 57.1 µM; note: nearly all actives have a fitted effect of over 50% in size; note: potency is the fitted concentration of half-maximal effect
Method in brief: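 Luminescent readout of luciferin produced by CYP3A4 (20 nM) dealkylation of Luciferin-PPXE, 25 uM (its KM). NADPH-driven reaction ran 60 min at RT after 10 min compound preincubation; data scaled to 57 uM ketoconazole as 100% inhibition.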

Cytochrome P450 3A4 (Homo sapiens), sequence (P08684 whole entry, looked up): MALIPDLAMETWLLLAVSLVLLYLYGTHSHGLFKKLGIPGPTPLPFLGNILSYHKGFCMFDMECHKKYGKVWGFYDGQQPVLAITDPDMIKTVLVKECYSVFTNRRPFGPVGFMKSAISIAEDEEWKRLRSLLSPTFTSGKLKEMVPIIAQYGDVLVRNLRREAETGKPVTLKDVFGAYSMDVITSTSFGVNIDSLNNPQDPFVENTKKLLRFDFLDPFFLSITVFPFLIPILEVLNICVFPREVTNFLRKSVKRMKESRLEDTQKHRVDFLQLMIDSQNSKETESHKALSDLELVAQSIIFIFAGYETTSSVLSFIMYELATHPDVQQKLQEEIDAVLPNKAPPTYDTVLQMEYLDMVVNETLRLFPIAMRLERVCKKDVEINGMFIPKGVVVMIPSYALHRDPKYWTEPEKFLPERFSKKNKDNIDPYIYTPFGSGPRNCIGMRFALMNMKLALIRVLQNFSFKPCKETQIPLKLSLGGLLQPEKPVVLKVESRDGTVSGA

Structure (SMILES)	Potency	activity change, negative = inhibition
C=CCOC(=O)C(C(C)=O)C(NC(=O)OC)c1cccs1 (configuration not stated)	3.16 µM (active)	
CCCCOC(OCCCC)[C@H](O)CSc1ccc2ccccc2c1	5.01 µM (active)	
CCCCCCC#CC1C=CC(OC(=O)OCC)C(COC(=O)OCC)O1 (configuration not stated)	3.98 µM (active)	
CC12C=C(/C=C/c3ccc(Br)cc3)C(C)(C1)C(c1ccc(Br)cc1)CC2=O (configuration not stated)	3.98 µM (active)	
COC(=O)N(/C=C/c1ccc(OC)cc1)CCc1ccc(OC)c(OC)c1	3.98 µM (active)	
CCCCCCC(=O)Cc1cc(OC)c(OC)cc1/C=C(/C(C)=O)C(=O)OC	3.98 µM (active)	
CC(=O)OCC1OC(C#CCCCc2ccccc2)C=CC1OC(C)=O (configuration not stated)	3.98 µM (active)	
COc1ccc(/C=C/N(CCc2ccc(OC)c(OC)c2)C(C)=O)cc1	2 µM (active)	
COC(=O)NC(/C(C(=O)OC)=C(\C)NCc1ccccc1)c1ccc(F)cc1 (configuration not stated)	3.16 µM (active)	
Cc1cc(C)cc(C#CC2C=CC(Oc3ccc(C4CCCC4)cc3)C(CO)O2)c1 (configuration not stated)	3.98 µM (active)	
COC(=O)C1=C(C)N(Cc2ccccc2)C2=C(C(=O)c3ccccc3)C(c3ccccc3)[C@@](O)(C(=O)OC)C(=O)N2C1c1ccccc1 (some centres not stated)		-22.8% [at 11.4 µM]
C=CCOC(=O)/C=C/NC(=O)/C=C/C=C/CCCCCCCC(C)O (configuration not stated)	3.16 µM (active) and 3.98 µM (active)	
C=CCC1C=CC(Oc2ccc(OC)cc2)C(CO)O1 (configuration not stated)	3.98 µM (active)	
COC(=O)C/C=C\[C@@H](C)[C@@H](/C=N\OC[C@@H]1O[C@H](c2ccccc2)C=C[C@@H]1Oc1ccc(OC)cc1)NS(=O)(=O)c1ccc(C)cc1	5.01 µM (active)	
COc1ccc(/C=C/N(CCc2ccc(OC)c(OC)c2)C(=O)c2ccccn2)cc1	3.98 µM (active)	
C=C(C)C(O)/C=C/c1ccc(Br)cc1 (configuration not stated)	3.98 µM (active)	
COC(=O)C1=C(C)N(Cc2ccccc2)C2=C3C(=O)N(C)C(=O)C3[C@@](O)(C(=O)OC)C(=O)N2C1c1ccccc1 (some centres not stated)		-21.3% [at 11.4 µM]
COC(=O)C1=C(C)N(Cc2ccccc2)C2=C3C(=O)OCCC3[C@@](O)(C(=O)OC)C(=O)N2C1c1ccccc1 (some centres not stated)	3.98 µM (active)	
COC(=O)[C@@H]1CC[C@H](C)[C@@H](c2ccc(C)cc2)N1C(=O)c1ccc(/C=N\O[C@@H](C)c2cn([C@H](CO)Cc3ccccc3)nn2)cc1	1.26 µM (active) and 3.16 µM (active)	
CC1CCC2C(=O)OC(COc3ccc(C(C)(C)C)cc3)CN2C1c1ccc(Br)cc1 (configuration not stated)		-22.1% [at 11.4 µM] and -29.8% [at 11.4 µM] and -21% [at 11.4 µM]

Structure (SMILES)	Potency	activity change, negative = inhibition
C=COCC1CN2C(CCC(C)C2c2ccc(Br)cc2)C(=O)O1 (configuration not stated)	3.16 µM (active) and 794 nM (active)	
CC12C=C(/C=C/C=C/c3ccccc3)C(C)(C1)C(/C=C/c1ccccc1)CC2=O (configuration not stated)	3.98 µM (active)	
Cc1ccc(S(=O)(=O)N[C@@H](CCc2ccccc2)CC(=O)C(C)(C)C)cc1	1.58 µM (active)	
CCOC(=O)OCC1OC(C#Cc2ccccc2)C=CC1Oc1cccc(N(C)C)c1 (configuration not stated)	3.98 µM (active)	
COc1ccc(O[C@H]2C=C[C@@H](c3ccccc3)O[C@H]2COC(=O)CC/C(C)=N/OCC[C@@H]2C=C[C@H](OC(C)=O)[C@H](COC(C)=O)O2)cc1	3.98 µM (active)	
COc1ccc(OC2C=CC(c3ccccc3)OC2CO)c(C(C)(C)C)c1 (configuration not stated)	0.794 µM (active)	
CC1CCC2C(=O)N3C(CCC(C)[C@@H]3c3cccc(N4CCOCC4)c3)C(=O)N2C1c1cccc(N2CCOCC2)c1 (some centres not stated)	3.98 µM (active)	
COc1ccc(OC2C=CC(C#Cc3ccc(F)cc3F)OC2CO)cc1 (configuration not stated)	3.98 µM (active) and 3.16 µM (active)	
CCOC(=O)OCC1OC(c2cc(C)cc(C)c2)C=CC1OC(=O)OCC (configuration not stated)	3.98 µM (active)	
C/C(CCC(=O)OC[C@@H]1O[C@H](C#Cc2ccccc2)C=C[C@@H]1Oc1ccc(C)cc1)=N/O[C@@H](C)c1cn([C@H](CO)Cc2ccccc2)nn1	3.98 µM (active) and 3.16 µM (active)	
COc1ccc(OCC2CN3C(CCC(C)C3c3ccc(Br)cc3)C(=O)O2)cc1 (configuration not stated)	3.98 µM (active)	
COc1ccc(/C=C/NC(=O)c2ccc(OC)cc2)cc1	3.16 µM (active)	
CC#CC(C)C(OCOC)C(CC(C)Cc1cc(Br)cc(OCc2ccccc2)c1OC)OC (configuration not stated)	3.16 µM (active)	
COc1ccc(O[C@H]2C=C[C@@H](c3ccccc3)O[C@H]2COC(=O)CC/C(C)=N\OC[C@@H](O)[C@H]2O[C@H]3OC(C)(C)O[C@H]3[C@@H]2O)cc1	3.98 µM (active)	
Cc1cc(C)cc(/C=C/C2OCC(O)C2Oc2ccc(C3CCCC3)cc2)c1 (configuration not stated)	3.16 µM (active)	
COc1ccc(O[C@H]2C=C[C@@H](c3ccccc3)O[C@H]2CO/N=C2/c3cc(OC)ccc3O[C@@H](c3cccc(OC)c3)[C@H]2O)cc1	3.16 µM (active)	
CCN1C(C)=C(C(=O)OC)C(c2ccccc2)N2C(=O)[C@](O)(C(=O)OC)C(c3ccccc3)C(C(=O)c3ccccc3)=C12 (some centres not stated)	3.16 µM (active)	
COC(=O)NC(CC(C)=O)c1ccc2c(c1)OCO2 (configuration not stated)	3.98 µM (active)	
COC(=O)C1=C(C)N(Cc2ccccc2)C2=C3C(=O)CCCC3[C@@](O)(C(=O)OC)C(=O)N2C1c1ccccc1 (some centres not stated)		-20% [at 11.4 µM]
